Screening data as filed in PubChem BioAssay.
GPR151 activ – activators of human GPR151. Q8TDV0. PathHunter beta-arrestin GPR151 cells, luminescence. activation, % at 11.2 µM. 650,000 tested, 1% active; in the data active = activation above about 4.9%;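 also: 0% = median of compound wells and 100% = cells with positive control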
Target sequence (Q8TDV0 whole entry, looked up): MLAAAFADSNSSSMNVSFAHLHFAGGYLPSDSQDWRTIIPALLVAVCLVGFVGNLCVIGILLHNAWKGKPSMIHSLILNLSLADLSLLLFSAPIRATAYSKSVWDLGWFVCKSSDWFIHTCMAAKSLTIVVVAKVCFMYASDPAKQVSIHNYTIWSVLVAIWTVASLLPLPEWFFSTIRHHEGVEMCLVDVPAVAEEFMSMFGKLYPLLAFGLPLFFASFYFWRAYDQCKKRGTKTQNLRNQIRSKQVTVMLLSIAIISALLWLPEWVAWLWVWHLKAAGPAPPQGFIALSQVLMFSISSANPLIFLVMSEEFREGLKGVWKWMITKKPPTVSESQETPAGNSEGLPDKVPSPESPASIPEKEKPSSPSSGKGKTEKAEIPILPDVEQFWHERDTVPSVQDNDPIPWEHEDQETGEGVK
MITF primary – inhibitors of human MITF; 650,000 tested, 0.91% active; AlphaScreen MITF homodimerization, bead proximity signal; inhibition, % at 2.6 µM; in the data active = inhibition above about 50%;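 also: 0% = vehicle wells with protein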
TEAD-YAP block – TEAD-YAP interaction inhibition. HEK-TIYL cells, TEAD-Gal4/YAP UAS-luciferase luminescence. inhibition, % at 9.12 µM. 640,000 tested, 1.4% active; in the data active = inhibition above about 32%;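 also: 0% = median of test compound wells and 100% = reference inhibitor wells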
FBW7 activator – activators of human E3 ligase FBW7 | Q969H0 | AlphaScreen FBW7–phospho-cyclin E peptide binding, activator screen | normalized activity (activation), % at 26.1 µM | 650,000 tested, 0.13% active; in the data active = normalized activity above about 1.9%;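 also: purified mutant Fbw7 with reduced substrate affinity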
GPR151 conf act – confirmation of human GPR151 activators; shares compounds with GPR151 activ; activation, % at 11.2 µM; 6,700 tested, under 10 active; GPR151 PathHunter beta-arrestin cells, luminescence, 90 min; % of EA-reagent control over plate median;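 active = mean percent activation across replicates above the confirmation screen cutoff of 4.91%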
GPR119 counter – counter-screen for GPR151 activators: effect on human GPR119 | shares compounds with GPR151 activ | GPR119 PathHunter beta-arrestin cells, luminescence, 90 min; 0 = compound-well median, 100 = enzyme-acceptor control | activation, % at 11.2 µM | 6,700 tested, 0.3% active;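 active = mean percent activation in the counterscreen above 29.09%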;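 also: counterscreen on off-target GPR119 to flag nonselective hits from the GPR151 activator screen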
Starred values were filed as active, the others as inactive; · = not tested or not shown. Shown are actives, neighbours in structure and some others; about 3.5% of the full set was active somewhere.

SMILES | GPR151 activ | MITF primary | TEAD-YAP block | FBW7 activator | GPR151 conf act | GPR119 counter
CCOc1cc(C2Nc3ccccc3-c3nnc(SC)nc3O2)ccc1O (stereo unspecified) | 0 | -13 | 16 | 0 | · | ·
Cc1cc([N+](=O)[O-])ccc1N1C(=O)C2CC=C(Cl)CC2C1=O (stereo unspecified) | 5.6* | 9 | 2 | 0 | 1 | -3
COc1ccc(CNC(=O)CN(C)S(=O)(=O)c2ccc(Cl)cc2)cc1 | 5.4* | 13 | 4 | 0 | 0 | -5
COc1ccc(CCn2c(=O)[nH]c3cc(C(=O)NCc4ccco4)ccc3c2=O)cc1OC | 6.1* | 9 | 3 | 0 | 0 | -4
O=C(Nc1ccc2c(c1)CN(C1CSCCSC1)CC2)c1ccncc1 | 5.3* | -11 | -27 | 0 | 0 | 7
C=CCOC(=O)C1=C(C)NC2=C(C(=O)CCC2)C1c1ccc(OC)c(Br)c1 (stereo unspecified) | -1 | 14 | 9 | 0 | · | ·
C[n+]1cc(C(=O)NCCC[N+](C)(C)Cc2ccccc2)ccc1/C=N/O | -1 | -6 | -5 | 0 | · | ·
COc1ccccc1C(=O)N[C@H]1C[C@H]2C(=O)N[C@H](CC(C)C)C(=O)N2C1 | 0 | -9 | 9 | 0 | · | ·
O=C(O)c1cccc(N/N=C2/CCCc3ccccc32)c1 | -1 | 10 | -47 | 0 | · | ·
O=C(O)/C=C/c1cccc(-c2cnc3ccc(NC4CCOCC4)nn23)c1 | 1 | 13 | 4 | 0 | · | ·
N#Cc1c(C(F)(F)F)cc(-c2cccs2)nc1SC1CC(=O)N(c2ccccc2)C1=O (stereo unspecified) | 5.1* | -3 | 0 | 1 | 0 | 7
C=CCN1C(=O)/C(=C/c2ccc(Cl)cc2)C(=O)NC1=S | 16* | 5 | 0 | 0 | -1 | -12
Cc1c(Cl)cccc1NC(=O)CSc1nccc(=O)[nH]1 | 5.3* | 6 | 11 | 0 | 0 | 10
COc1ccc(Cl)cc1/C=C1/C(=O)ON=C1C | 0 | 35 | 10 | 0 | · | ·
O=C1CCCN1CCCNc1ncnc2nc(Nc3ccc(C(F)(F)F)cc3)[nH]c12 | 3 | -6 | -3 | 0 | · | ·
COc1ccc(-c2cc(C(=O)N3C(C)CCCC3C)[nH]n2)cc1 (stereo unspecified) | -1 | -10 | 1 | 0 | · | ·
O=C(NCCC1CCCCN1S(=O)(=O)c1ccccc1)Nc1ccc(Cl)cc1 (stereo unspecified) | 8.1* | 8 | 6 | 0 | -1 | -11
O=C1C(=O)N(Cc2cccc3ccccc23)c2ccc(Br)cc21 | -1 | 42 | 25 | 0 | · | ·
CCOC(=O)N1CCN(Cc2cccc3ccccc23)CC1 | 0 | -21 | 0 | 1 | · | ·
N#Cc1ccc2c(c1)N(Cc1ccc(F)cc1)C(=O)C1CCCN21 (stereo unspecified) | 1 | 3 | 2 | 0 | · | ·
CC(=O)Oc1ccc2c(=O)c(-c3ccc4c(c3)OCCO4)c(C)oc2c1 | 1 | 13 | -19 | 1 | · | ·
Cc1ccc2c(c1)CC(c1nc3ccc(-c4cn[nH]c4)cc3c(=O)[nH]1)CO2 (stereo unspecified) | -2 | 47 | -10 | 0 | · | ·
Cc1ccc(Cn2c3ccccc3n3c(SCC(N)=O)nnc23)cc1 | -1 | 18 | 16 | 1 | · | ·
CCOC(=O)C1(CCCc2ccccc2)CCN(C(=O)CSc2ncccn2)CC1 | -1 | -5 | -8 | 0 | · | ·
O=C(CN1C(=O)c2ccccc2S1(=O)=O)c1cccc(S(=O)(=O)N2CCOCC2)c1 | 0 | 23 | 8 | 0 | · | ·
SMILES | GPR151 activ | MITF primary | TEAD-YAP block | FBW7 activator | GPR151 conf act | GPR119 counter
CCOC(=O)CSc1nnc(NC(=O)COc2ccccc2)s1 | -2 | 2 | -4 | 0 | · | ·
C=CCn1c(SCC(=O)NCc2ccc3c(c2)OCO3)nc2sc3c(c2c1=O)CCC3 | -1 | -5 | -11 | 0 | · | ·
Cc1cc(Nc2ccc3c(c2)OCO3)nc(Nc2nc3ccccc3n2C)n1 | 7.4* | -10 | 0 | 0 | 0 | -1
CCOC(=O)c1c(NC(=O)c2cccc(C)c2)sc(C(=O)Nc2ccc(C)c(Cl)c2)c1C | 2 | 1 | 1 | 0 | · | ·
CC(=N)c1c(O)c2cc([N+](=O)[O-])ccc2oc1=O | 5.7* | 0 | 9 | 0 | 0 | 1
Cc1cccc(OCC(=O)Nc2nnc(S(=O)(=O)N3CCc4ccccc43)s2)c1 | 6.1* | -4 | -2 | 0 | 0 | -6
O=C(c1nc2ccc(Cl)cn2c1CN1CCOCC1)N1CCCCCCC1 | 0 | 12 | -6 | 0 | · | ·
NS(=O)(=O)c1ccc(NC(=O)CSc2nc3cc(Cl)ccc3s2)cc1 | 6.1* | 2 | -5 | 0 | 0 | 20
C/C(CC(=O)Nc1ccc(I)cc1)=N\NC(=O)c1cccc(O)c1 | 0 | -2 | 12 | 0 | · | ·
CCn1cc(C(=O)NC2(c3ccc(F)cc3)CCCC2)c(C)n1 | 0 | 3 | -11 | 0 | · | ·
CCCC(=O)Nc1sc(C)c(CC)c1C(=O)OCC | 13* | -4 | 8 | 0 | 0 | -8
CC(=O)CC1OC(=O)C(Oc2ccccc2)=C1Br (stereo unspecified) | 0 | 1 | -1 | 0 | · | ·
COc1cccc(/C=N/NC(=O)C(=O)NCC(C)C)c1O | 30* | 23 | -6 | -1 | -1 | -15
O=C(N/N=C/c1ccc(Cl)c([N+](=O)[O-])c1)c1cc(-c2ccccc2)n[nH]1 | 7.2* | 21 | -8 | 0 | 0 | -10
COc1ccc(C)cc1NC(=O)Cn1c(C)c(C=O)c2ccccc21 | 2 | 12 | 12 | 0 | · | ·
Cc1cccc2c(=O)nc3n(c12)CC(O)=C3c1nc2ccccc2[nH]1 | 0 | 2 | -5 | 0 | · | ·
Cc1ccc(C)c(CN2CCc3nnc(CCNC(=O)COc4ccccc4)n3CC2)c1 | 8.8* | 6 | 15 | 0 | 1 | 6
CC1(C)C=C(c2ccc(O)cc2)CC(C)(C)N1 | 5.6* | 9 | 3 | 0 | -1 | -2
CC(=O)Nc1ccc(Nc2cc(C)nc(Nc3ccc(C(F)(F)F)cc3)n2)cc1 | 5.3* | 2 | 16 | 0 | 0 | 12
COc1ccc(Br)cc1/C=N/NC(=O)CSc1ncccn1 | -2 | 19 | -2 | 0 | · | ·
C=CCOC(=O)c1cc(-c2ccc(/C=N/Nc3nn[nH]n3)o2)ccc1Cl | 5.0* | 15 | -21 | 0 | 1 | 3
Cc1cc(OCC(=O)NN2CCOCC2)ccc1[N+](=O)[O-] | 5.0* | -10 | -4 | 0 | 0 | 5
COc1ccc(S(=O)(=O)N(C)CC(=O)Nc2cccc(OC)c2)cc1 | 6.2* | 9 | -1 | 0 | 0 | -10
